Screening data from PubChem.
Most compounds without a hit are left out; they make up all but 3.9% or so of the library.
NSD2 HMT inh: blocks human histone methyltransferase NSD2. O96028. NSD2 peptide methylation, AlphaScreen, 120 min. inhibition, % at 12.5 µM. hit rate 0.54% among 310,000. AID 743445; in the data active means inhibition above about 50%
Glyco luc inh: blocks N-linked glycosylation in D54 reporter cells; D54 ERlucT glycosylation luciferase reporter, 24 h; percent of 100 nM tunicamycin response; reporter increase, % at 12.5 µM; hit rate 0.23% among 360,000;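 active means mean luciferase reporter signal, scaled so untreated is 0 and the glycosylation-blocking control 100, at or above a set limit in every replicate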;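 further: luciferase carries N-glycosylation sites so blocking glycosylation raises the light; 0% = median of neutral control wells and 100% = median of 100 nM tunicamycin wells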
SUMO Mot1 rescue: SUMOylation pathway inhibition by Mot1-301 growth rescue | growth rescue, % at 18.8 µM | hit rate 1% among 320,000 | S. cerevisiae Mot1-301 growth rescue, ATP luminescence, 38.5C; percent above DMSO median, 100 means doubled;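 active means every valid replicate shows activation above 250% relative to neutral control wells; inactive means the rest, any valid replicate at or below 250%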;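 further: OY570 slx delta 5 strain wells were the positive control but not used for scaling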
ALR H2O2 inh: human ALR oxidase inhibition via reduced H2O2; AID 485317; P55789; purified ALR, DTT oxidation, H2O2 HRP-luminol luminescence; hit rate 3.8% among 290,000; inhibition, % (no concentration beside the values);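 active means mean replicate inhibition above about 79%, with every replicate also reaching it, limit read from the data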
CDK5 p35 inh: CDK5/p35 (human) kinase inhibition | Q00535+Q15078 | Recombinant CDK5/p35, ADP-Glo luminescence, 60 min | inhibition, % at 10 µM | hit rate 0.01% among 330,000;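 active means highest replicate inhibition of at least 50% and at least 75% of replicates reaching 50%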;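 further: plate controls were DMSO neutral control for no effect and GW8510 at 10 µM for full effect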
Casp6 inh: caspase-6 (human) enzyme inhibition; P55212; purified caspase-6, Z-VEID-R110 cleavage fluorescence; inhibition, % at 12.5 µM; hit rate 0.53% among 350,000; AID 686996;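 active means mean inhibition across replicates at least about 35%, with every replicate also reaching that limit, limit read from the data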;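 further: 0% = median of neutral control wells and 100% = no fluorescence left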
* marks the source's active call; other numbers are inactive results.

Results for Cc1c(/C=N\NC(=O)c2cccc(F)c2)cnn1C ?
NSD2 HMT inh: 0; Glyco luc inh: 0; SUMO Mot1 rescue: 12; ALR H2O2 inh: -4; CDK5 p35 inh: 1; Casp6 inh: -2

How did CCN(CC)c1ccc(C2NC(=O)NC(C)=C2C(=O)Nc2ccccc2)cc1 (configuration not stated) do in these assays?
Glyco luc inh: 1; SUMO Mot1 rescue: 93; ALR H2O2 inh: 99*; CDK5 p35 inh: -1; Casp6 inh: 1

What do the screens show for `CC1CN(C(=O)C(C)N2CCN(c3cccc(Cl)c3)CC2)CC(C)O1` (configuration not stated)?
NSD2 HMT inh: -5; Glyco luc inh: -1; SUMO Mot1 rescue: 80; ALR H2O2 inh: 88*; CDK5 p35 inh: 1; Casp6 inh: -4

How did C[C@@H]1CN([C@@H](C)CO)C(=O)c2cc(NS(C)(=O)=O)ccc2O[C@H]1CN(C)C(=O)Nc1cccc2ccccc12 do in these assays?
Casp6 inh: -2

Results for CCCC(=O)Nc1ccc(N2CCCCC2)cc1 ?
NSD2 HMT inh: 1; Glyco luc inh: 0; SUMO Mot1 rescue: 81; ALR H2O2 inh: 82*; CDK5 p35 inh: 0

What do the screens show for `COc1cc2c(cc1OC)C(c1cccs1)N(C(=O)c1cccnc1)CC2` (configuration not stated)?
NSD2 HMT inh: -3; Glyco luc inh: 80*; SUMO Mot1 rescue: 4; ALR H2O2 inh: -11; CDK5 p35 inh: -8; Casp6 inh: 2

How did Cc1ccc2oc(C(=O)N(Cc3ccc(N(C)C)cc3)C3CCS(=O)(=O)C3)c(C)c2c1 (configuration not stated) do in these assays?
NSD2 HMT inh: 13; Glyco luc inh: -3; SUMO Mot1 rescue: 11; ALR H2O2 inh: 0; CDK5 p35 inh: -1; Casp6 inh: 59*

Results for COc1ccccc1N(CC(=O)NCc1ccco1)S(=O)(=O)c1ccc(C)cc1 ?
Glyco luc inh: -1; SUMO Mot1 rescue: -16; ALR H2O2 inh: 9; CDK5 p35 inh: 0; Casp6 inh: 50*

What do the screens show for `CCOc1ccc(N/C(SCc2cccc([N+](=O)[O-])c2)=C(/C#N)C(N)=O)cc1`?
NSD2 HMT inh: -4; Glyco luc inh: 1; SUMO Mot1 rescue: 36; ALR H2O2 inh: 99*; CDK5 p35 inh: 0; Casp6 inh: -2

Results for CN(C)c1ccc2c(c1)[C@@H]1C[C@H](CC(=O)N3CCc4ccccc4C3)O[C@@H](CO)[C@@H]1O2 ?
Casp6 inh: 6

How did Cc1noc(C)c1NC(=O)N[C@@H]1CC[C@@H](CCNC(=O)C2CC2)O[C@H]1CO do in these assays?
Casp6 inh: -4

How did COc1cc(/C=N/N=C/c2c[nH]c(=O)c(C#N)c2Nc2ccccc2)ccc1O do in these assays?
NSD2 HMT inh: 4; SUMO Mot1 rescue: 254; ALR H2O2 inh: 78*

How did C[C@H]1CCCCO[C@H](CN(C)S(=O)(=O)c2cn(C)cn2)[C@@H](C)CN([C@@H](C)CO)C(=O)c2cc(NC(=O)Nc3ccccc3)ccc2O1 do in these assays?
Casp6 inh: 0

What do the screens show for `CCOC(=O)c1sc(NC(=O)CCSC)nc1C`?
NSD2 HMT inh: -2; Glyco luc inh: -2; SUMO Mot1 rescue: 16; ALR H2O2 inh: 42; CDK5 p35 inh: -1

How did CC(=O)N1[C@H](CO)[C@@H](c2ccccc2)[C@H]1CN(C)S(=O)(=O)c1ccccc1 do in these assays?
Casp6 inh: -4

Results for COc1cc2cc(CN(C(=O)NC3CCCCC3)C3CCCC3)c(=O)[nH]c2cc1OC ?
Glyco luc inh: 2; SUMO Mot1 rescue: -9; ALR H2O2 inh: -4; CDK5 p35 inh: 0

How did N#C/C(=C\c1ccc(N2CCOCC2)o1)C(=O)Nc1ccc(O)cc1 do in these assays?
NSD2 HMT inh: 2; Glyco luc inh: -1; SUMO Mot1 rescue: 166; ALR H2O2 inh: 99*; CDK5 p35 inh: 2

Results for CCC1C/C(=C/c2ccco2)C(=O)/C(=C/c2ccco2)C1 (configuration not stated) ?
SUMO Mot1 rescue: 6; ALR H2O2 inh: 97*

What do the screens show for `COc1cccc(-n2c(-c3ccccc3)c[nH]c2=S)c1`?
NSD2 HMT inh: 5; Glyco luc inh: -1; SUMO Mot1 rescue: 0; ALR H2O2 inh: 17; CDK5 p35 inh: 5; Casp6 inh: -12

What do the screens show for `O=C(NNC(=S)NC(=O)c1cccc([N+](=O)[O-])c1)c1ccc(O)cc1`?
NSD2 HMT inh: 0; Glyco luc inh: 0; SUMO Mot1 rescue: 171; ALR H2O2 inh: 88*; CDK5 p35 inh: 2; Casp6 inh: 1

How did CCN(CC)C(=O)CSc1nc(N)c(C(=O)Nc2ccc(OC)cc2)s1 do in these assays?
NSD2 HMT inh: 4; Glyco luc inh: -3; SUMO Mot1 rescue: 4; CDK5 p35 inh: -1; Casp6 inh: -2

How did O=C(C[C@@H]1C[C@H]2c3cc(NC(=O)c4ccc5c(c4)OCO5)ccc3O[C@H]2[C@H](CO)O1)NCc1cccc(F)c1 do in these assays?
Casp6 inh: -3

How did CC(NC(=O)Cc1cccs1)C(c1cccs1)N1CCN(c2ccccc2F)CC1 (configuration not stated) do in these assays?
NSD2 HMT inh: -2; Glyco luc inh: -6; SUMO Mot1 rescue: 67; ALR H2O2 inh: -6; CDK5 p35 inh: -1

Results for O=C(NCc1ccccc1Cl)c1ccc2nc[nH]c2c1 ?
NSD2 HMT inh: 8; Glyco luc inh: 1; ALR H2O2 inh: 3; CDK5 p35 inh: 2; Casp6 inh: 39*

What do the screens show for `Cc1ccc(C(=O)COC(=O)CNC(=O)COc2ccccc2C)cc1C`?
NSD2 HMT inh: -1; Glyco luc inh: 5; SUMO Mot1 rescue: -1; ALR H2O2 inh: -47; CDK5 p35 inh: -1

What do the screens show for `CCN(CCCNC(=O)COc1cc(=O)n(C)c2ccccc12)c1cccc(C)c1`?
NSD2 HMT inh: 8; Glyco luc inh: 4; SUMO Mot1 rescue: -4; ALR H2O2 inh: 98*; CDK5 p35 inh: 4

How did Cc1ccc(NC2CCCN(C(=O)c3ccc(F)cc3)C2)cc1C (configuration not stated) do in these assays?
NSD2 HMT inh: 12; Glyco luc inh: -1; SUMO Mot1 rescue: 22; ALR H2O2 inh: 90*; CDK5 p35 inh: 0; Casp6 inh: 1

Results for COC(=O)C1(Cc2ccc(O)c(CC3OC3(C)C)c2)OC(=O)C(O)=C1c1ccc(O)cc1 (configuration not stated) ?
Glyco luc inh: -3; SUMO Mot1 rescue: -32; ALR H2O2 inh: 98*; CDK5 p35 inh: 2; Casp6 inh: 9

What do the screens show for `C=CCN1C(=O)/C(=C/c2ccc(OCC(=O)O)cc2)S/C1=N/c1nccs1`?
NSD2 HMT inh: 1; Glyco luc inh: 1; SUMO Mot1 rescue: 13; CDK5 p35 inh: 0; Casp6 inh: 38*

What do the screens show for `CC(=O)N1[C@H](CO)[C@@H](c2ccccc2)[C@@H]1CNC(=O)CN1CCOCC1`?
Casp6 inh: 8

What do the screens show for `CCOC(=O)Cn1c(=O)oc2cc(S(=O)(=O)Nc3ccc(N(CC)CC)cc3C)ccc21`?
Glyco luc inh: -2; SUMO Mot1 rescue: -18; ALR H2O2 inh: 99*; CDK5 p35 inh: 0; Casp6 inh: 1

How did C[C@H](CO)N1C[C@H](C)[C@@H](CN(C)Cc2ccncc2)Oc2ccc(NS(=O)(=O)c3ccccc3)cc2CC1=O do in these assays?
Casp6 inh: -1
